Assay results taken from PubChem BioAssay.

What follows are compounds tested on Noggin (protein binding on small-molecule microarray) (assay: small molecules binding Noggin protein – biochemical, 635/667 nm fluorescence, primary screen (AID 1095;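 further: score merges 667 nm feature fluorescence with signal to noise over triplicate slides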)). Details: 635 nm fluorescence, higher = more signal.

In order of rising composite z-score:
1. C=CCN(Cc1ccccc1)C(=O)C(c1cccs1)N(C(=O)/C=C\C(=O)O)c1ccc(CCOCCO)cc1 (stereo not given)  -1.51
2. CCCCN1CC=CC23O[C@@H]4/C=C\CCCOC(=O)C4[C@H]2C(=O)N(CCCCCO)[C@@H]3C1=O (stereo not given in full)  -1.16
3. COc1cc2c(cc1O)C=[N+](Cc1cc3c(cc1Br)OCO3)CC2  -0.833
4. CCCCCCCCCCC(O)C1C=CC2C(=O)NC(=O)C2N1Nc1ccc(Cl)cc1Cl (stereo not given)  -0.729
5. O=C1OCCC=C[C@H]2OC34C=CCN(c5ccc(Cl)cc5)C(=O)[C@H]3N(CCCO)C(=O)[C@@H]4C12 (stereo not given in full)  -0.469
6. COCCOC(=O)N1C(=O)[C@@]2(c3ccccc31)[C@H](C(N)=O)[C@H]1C(=O)O[C@H](c3ccccc3)[C@H](c3ccccc3)N1[C@@H]2c1ccc(O)cc1  -0.32
7. CC(=O)NCCCC[C@@H]1NC(=O)[C@H]2C[C@@H](C(=O)NCCCCCNC(=O)CS)[C@@H](c3ccc(O)cc3)N2C1=O  -0.309
8. Cc1ccc(/C=C/C=O)cc1  -0.244
9. CCCCCCc1nc(-c2ccc(-c3ccc(Cl)c(Cl)c3)o2)c(C)c2c1[Si](C(C)C)(C(C)C)OC2  -0.123
10. O=C(O)[C@@]1(CCS(=O)(=O)c2ccccc2)N=C(c2ccc(OCCCO)cc2)O[C@H]1c1ccccc1  -0.0519
11. CC(CO)N1C(=O)[C@@H]2C3C(=O)OCCC/C=C\[C@H]3OC23C=CCN(CCN2CCOCC2)C(=O)[C@@H]13 (stereo not given in full)  -0.0152
12. [N-]=[N+]=Nc1ccccc1C[C@@]1(C(=O)N2CCCCC2)N=C(c2ccc(OCCCO)cc2)O[C@@H]1c1ccccc1  0.0588
13. C=C(CCCC)C(=O)CC[C@H](OC(=O)c1cccnc1)c1ccc(OCCO)cc1  0.134
14. COC(=O)c1c(CC[C@@H](CO)NC(=O)NCCc2c[nH]c3ccccc23)oc(C(=O)Cc2ccccc2)c1C(=O)OC  0.145
15. CCOc1ccc(N2C(=O)CSC2c2cccc([N+](=O)[O-])c2)cc1 (stereo not given)  0.154
16. COC(=O)c1c(CC[C@@H](CO)NC(=O)N[C@@H](Cc2ccccc2)Cn2cc(-c3ccccn3)nn2)oc(C(=O)N2CCOCC2)c1C(=O)OC  0.227
17. COC(=O)[C@@]1(Cc2ccc(OC)cc2)[C@H]2c3cc(C(=O)N(C)C)n(Cc4ccc(C(F)(F)F)nc4)c3C[C@H]2CN1C(=O)c1ccccc1  0.243
18. C=CCC(OC(C)=O)[C@@H]1[C@@H](N(Cc2ccc(-c3ccccc3)cc2)C(=O)Cc2ccc(F)cc2)c2cc(OCCCO)ccc2N1C(=O)c1ccc2ccccc2c1 (stereo not given in full)  0.289
19. COC(=O)[C@@]1(Cc2ccc(OC)cc2)[C@H]2c3cc(C(=O)N4CCCC4)n(CCCNc4ncc(C(F)(F)F)cc4Cl)c3C[C@H]2CN1C(=O)c1ccccc1  0.341
20. CCOC(=O)C1=C[C@@H](C(C)C)N(S(=O)(=O)c2ccc(C)cc2)[C@H]1c1ccccc1F  0.351
21. COc1ccccc1CN1C(=O)c2ccccc2[C@@]2(Cc3ccccc3N(CCCN(C)C)C2=O)[C@@H]1c1ccc(CO)cc1  0.395
22. COCCCNC(=O)[C@]1(Cc2ccccc2)N=C(c2ccc(OCCCO)cc2)O[C@@H]1c1ccccc1CN=[N+]=[N-]  0.53
23. COc1ccc(C(O)C2C=CC3C(=O)N(C)C(=O)C3N2N(c2ccccc2)c2ccccc2)c2ccccc12 (stereo not given)  0.575
24. O=C1O[C@@H](c2ccccc2)[C@@H](c2ccccc2)N2[C@@H](c3ccccc3OCCO)[C@]3(C(=O)Nc4ccc(C#CC5(O)CCCCCC5)cc43)[C@@H](C(=O)N3CCN(c4ncccn4)CC3)[C@H]12  0.662
25. CS(=O)(=O)CCOC(=O)C1=CC(CCCO)=CC(c2ccc(CN3CCCC3)cc2)N(Cc2cccc(OC(F)(F)F)c2)C=C1C(=O)OCCS(C)(=O)=O (stereo not given)  0.738
26. C=CC[C@]1(C(=O)N2CCOCC2)N=C(c2ccc(OCCCO)cc2)O[C@H]1c1ccccc1N=[N+]=[N-]  0.752
27. COC(=O)C(CC#Cc1ccc2c(c1)[C@]1(C(=O)N2)[C@H](c2ccccc2OCCO)N2[C@H](c3ccccc3)[C@H](c3ccccc3)OC(=O)[C@H]2[C@@H]1C(=O)O)C(=O)OC  0.793
28. COCC(=C=CC[C@H](O)c1cccc(OCCO)c1)C[C@H](O)c1cc(Cl)cc(Cl)c1O  0.908
29. COc1ccc([Si](C)(C)[C@@H]2[C@@H](CC(=O)N3Cc4ccccc4C[C@H]3CO)O[C@]3(C(=O)N(Cc4cccc(N5CCC5=O)c4)c4ccccc43)[C@H]2C)cc1  0.954
30. C=C(CCCC)/C(=C/C[C@H](OC(C)=O)c1ccc(OCCO)cc1)c1cnc2ccccc2c1  1.04
31. CC(C)(C)OC(=O)CC[C@]1(C(=O)NCCN2CCOCC2)COC(c2ccc(OCCCO)cc2)=N1  1.05
32. COc1ccc(C(=O)Nc2ccc(CN3C(=O)[C@]4(O[C@H](CC(=O)N5CCC[C@H]5CO)[C@@H]([Si](C)(C)c5ccc(OC)cc5)[C@@H]4C)c4ccccc43)cc2)cc1  1.35
33. [N-]=[N+]=NCc1ccccc1[C@H]1OC(c2ccc(OCCCO)cc2)=N[C@@]1(Cc1ccccc1)C(=O)N1CCCCC1  1.37
34. CN(C)CCCC[C@@H]1NC(=O)[C@H]2C[C@@H](C(=O)NCCCCCN)[C@@H](c3cccc(OCCO)c3)N2C1=O  1.38
35. COC(=O)c1c2oc(c1C(=O)OC)C(=O)N[C@@H](C(C)C)Cn1cc(nn1)C1(CCCCC1)NC(=O)N[C@H](CO)CC2  1.59
